Measurements as given in PubChem BioAssay.
A number with no mark means an inactive call. For some of these results: Results with a measured potency or affinity are listed apart. Activity calls are given as the source filed them. Unless noted, the rule behind the calls is not given here.

Legend:
[1] = antimalarial activity against Dd2 strain (AID 2302;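 active = growth inhibition above 50% at the single 2 µM test dose, taken to imply half-maximal potency below 2 µM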;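 note: 0% = DMSO untreated growth and 100% = chloroquine plus artemisinin killed control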); details: P. falciparum Dd2 in RBCs, LDH growth readout, 72 h; at 2 µM; active compounds read high
[2] = HepG2 cytotoxicity, primary screen, cytotoxicity control for P. falciparum antimalarial project, cell-based, ATP luminescence (AID 2303;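 active = inhibition above 50%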;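 note: 0% = DMSO wells and 100% = digitonin-killed cells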); details: HepG2 viability, 24-48 h, at 10 µM, active compounds read high
[3] = molecular target: L-lactate dehydrogenase (Plasmodium falciparum (isolate CDC / Honduras)) (UniProt Q27743); experiment: PfLDH activity inhibition – cell lysate, 3D7 strain, counter-screen for P. falciparum growth inhibition project (AID 2304);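 note: 0% = vehicle and 100% = reference inhibitor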; details: P. falciparum 3D7 crude extract, LDH APAD/NBT absorbance; at 2 µM; active compounds read high
[4] = inhibition of 3D7 malaria parasite growth – strain 3D7 (AID 2306);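 note: 0% = DMSO wells and 100% = chloroquine plus artemisinin control wells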; details: P. falciparum 3D7 erythrocytic growth, LDH absorbance, 72 h; at 2 µM; active compounds read high
[5] = molecular target: Calcium-dependent protein kinase 1 (Plasmodium falciparum (isolate 3D7)) (UniProt P62344); experiment: PfCDPK1 kinase inhibitors, biochemical, TCAMS library (AID 1159585; cut-off not given, nearly all actives have IC50 up to about 0.98 µM;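 note: inhibitors leave more ATP so luminescence rises with inhibition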); details: recombinant PfCDPK1, Kinase-Glo ATP depletion luminescence
[6] = molecular target: Plasmodium falciparum protein kinase 6 (PK6, PF3D7_1337100) (UniProt Q8IDW1); experiment: PfPK6 kinase inhibitors, biochemical, TCAMS library (AID 1159586); details: recombinant PfPK6, Kinase-Glo ATP depletion luminescence
[7] = molecular target: Protein kinase 7 (PK7), Plasmodium falciparum 3D7 (PF3D7_0213400) (UniProt Q7YTF7); experiment: inhibition of Plasmodium PK7 catalytic activity – biochemical, TCAMS antimalarial set, Kinase-Glo luminescence (AID 1159587); details: recombinant PfPK7, Kinase-Glo ATP depletion luminescence
[8] = molecular target: Calcium-dependent protein kinase 4 (Plasmodium falciparum (isolate 3D7)) (UniProt Q8IBS5); experiment: PfCDPK4 kinase inhibitors, biochemical, TCAMS library (AID 1159588; cut-off not given, nearly all actives have IC50 up to about 0.91 µM); details: recombinant PfCDPK4, Kinase-Glo ATP depletion luminescence
Calcium-dependent protein kinase 4 (Plasmodium falciparum (isolate 3D7)), sequence (Q8IBS5 whole entry, looked up): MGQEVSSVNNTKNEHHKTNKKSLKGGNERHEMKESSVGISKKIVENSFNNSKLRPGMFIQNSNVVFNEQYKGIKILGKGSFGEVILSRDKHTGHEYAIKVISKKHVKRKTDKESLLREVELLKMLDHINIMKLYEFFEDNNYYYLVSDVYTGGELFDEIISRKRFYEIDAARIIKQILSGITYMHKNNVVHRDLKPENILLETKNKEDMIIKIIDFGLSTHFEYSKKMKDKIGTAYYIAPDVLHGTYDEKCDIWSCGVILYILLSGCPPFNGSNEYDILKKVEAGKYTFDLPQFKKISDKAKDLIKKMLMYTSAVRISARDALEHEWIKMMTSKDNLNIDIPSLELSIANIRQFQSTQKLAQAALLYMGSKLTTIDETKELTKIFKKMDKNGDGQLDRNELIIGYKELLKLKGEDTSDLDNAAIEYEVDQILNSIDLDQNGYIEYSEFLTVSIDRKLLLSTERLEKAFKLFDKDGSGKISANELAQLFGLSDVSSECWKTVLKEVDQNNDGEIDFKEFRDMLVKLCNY

L-lactate dehydrogenase (Plasmodium falciparum (isolate CDC / Honduras)), sequence (Q27743 whole entry, looked up): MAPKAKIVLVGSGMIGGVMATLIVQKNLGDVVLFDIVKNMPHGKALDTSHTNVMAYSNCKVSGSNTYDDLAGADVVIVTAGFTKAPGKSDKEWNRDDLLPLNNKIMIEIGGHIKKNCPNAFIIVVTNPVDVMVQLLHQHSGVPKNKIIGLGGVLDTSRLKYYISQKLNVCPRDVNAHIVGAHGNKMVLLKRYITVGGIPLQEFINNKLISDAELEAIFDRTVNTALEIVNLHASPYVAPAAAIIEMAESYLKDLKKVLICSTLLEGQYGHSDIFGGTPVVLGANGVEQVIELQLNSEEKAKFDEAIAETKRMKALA
Plasmodium falciparum protein kinase 6 (PK6, PF3D7_1337100), sequence (Q8IDW1 1-305): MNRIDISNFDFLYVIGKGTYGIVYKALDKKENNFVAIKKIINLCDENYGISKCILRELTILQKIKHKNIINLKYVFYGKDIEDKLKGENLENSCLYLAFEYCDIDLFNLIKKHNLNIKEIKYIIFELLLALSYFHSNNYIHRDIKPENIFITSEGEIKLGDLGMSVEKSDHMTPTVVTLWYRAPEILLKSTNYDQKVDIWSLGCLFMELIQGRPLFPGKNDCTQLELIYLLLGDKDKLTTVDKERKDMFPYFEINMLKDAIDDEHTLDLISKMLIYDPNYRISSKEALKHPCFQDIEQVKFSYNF
Protein kinase 7 (PK7), Plasmodium falciparum 3D7 (PF3D7_0213400), sequence (Q7YTF7 1-343): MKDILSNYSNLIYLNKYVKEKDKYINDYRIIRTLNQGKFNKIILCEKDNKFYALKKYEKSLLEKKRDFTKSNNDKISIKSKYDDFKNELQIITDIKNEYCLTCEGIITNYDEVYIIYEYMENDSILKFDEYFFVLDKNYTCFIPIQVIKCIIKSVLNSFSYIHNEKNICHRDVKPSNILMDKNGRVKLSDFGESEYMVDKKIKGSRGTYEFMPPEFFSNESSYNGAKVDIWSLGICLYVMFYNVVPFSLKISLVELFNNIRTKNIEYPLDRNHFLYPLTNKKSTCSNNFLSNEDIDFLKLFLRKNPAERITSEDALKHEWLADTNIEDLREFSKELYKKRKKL
Calcium-dependent protein kinase 1 (Plasmodium falciparum (isolate 3D7)), sequence (P62344 whole entry, looked up): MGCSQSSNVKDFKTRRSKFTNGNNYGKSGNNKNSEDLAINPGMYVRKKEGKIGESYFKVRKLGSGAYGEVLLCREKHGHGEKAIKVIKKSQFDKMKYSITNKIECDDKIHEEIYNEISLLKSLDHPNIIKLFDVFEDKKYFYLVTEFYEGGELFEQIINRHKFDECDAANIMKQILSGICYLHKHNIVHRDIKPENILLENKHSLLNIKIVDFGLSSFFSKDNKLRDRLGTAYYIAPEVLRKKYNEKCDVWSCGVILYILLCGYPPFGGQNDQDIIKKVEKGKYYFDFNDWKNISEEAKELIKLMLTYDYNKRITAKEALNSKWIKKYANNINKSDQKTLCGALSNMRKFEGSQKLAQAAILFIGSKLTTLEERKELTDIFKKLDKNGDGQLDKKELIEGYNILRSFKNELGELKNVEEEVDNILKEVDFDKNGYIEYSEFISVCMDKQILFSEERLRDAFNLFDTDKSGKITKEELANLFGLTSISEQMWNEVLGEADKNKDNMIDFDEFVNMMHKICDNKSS

Row | SMILES | growth inhibition [1] | inhibition [2] | inhibition [3] [%] | growth inhibition [4] | outcome [5] | outcome [6] | outcome [7] | outcome [8]
1 | c1ccc2[nH]c(Nc3ccc(Nc4nc5ccccc5[nH]4)cc3)nc2c1 | 27% | -3% | 1 | 98% (active) | inactive | inactive | inactive | inactive
2 | COc1cncc(/C=C/c2cncc(C(=O)NCCc3ccc(Cl)cc3Cl)c2)c1 | 49% | -3% | -9 | 99% (active) | inactive | inactive | inactive | inactive
3 | O=C(Nc1ccc(F)cc1)c1cnc(N2CCN(c3ccncc3)CC2)c(Cl)c1 | 81% (active) | 41% | -3 | 100% (active) | inactive | inactive | inactive | inactive
4 | Cc1cc(C)c(C)c(S(=O)(=O)N2CCCCC(c3ccc(F)c(F)c3)=N2)c1C | 60% (active) | 5% | -3 | 86% (active) | inactive | inactive | inactive | inactive
5 | CC[C@H](C)CNC(=O)c1cncc(-c2cccc(CNC3Cc4ccccc4C3)c2)c1 | 76% (active) | 5% | 0 | 101% (active) | inactive | inactive | inactive | inactive
6 | Cn1nccc1C(=O)NCCNCc1cccc(-c2ccc(-c3nc4ccc(C(F)(F)F)cc4[nH]3)s2)c1 | 99% (active) | 36% | -6 | 100% (active) | inactive | inactive | inactive | inactive
7 | Cc1nc2ccc(-c3nc4ccc(N)cc4[nH]3)cc2[nH]1 | 80% (active) | 6% | -5 | 94% (active) | inactive | inactive | inactive | inactive
8 | COc1ccc(CN2CCCN(Cc3cccc(C(=O)Nc4ccc(C(C)(C)C)cc4)c3)CC2)cc1 | 3% | 46% | 2 | 98% (active) | inactive | inactive | inactive | inactive
9 | CCCCCCCc1c2c(C)c(C(=O)OCC)nc-2cc2n1CC(C)=C2C | 10% | 11% | 1 | 89% (active) | inactive | inactive | inactive | inactive
10 | O=C(Nc1ccc(C(=O)N2CCN(CCN3CCN(c4cccc(C(F)(F)F)c4)CC3)CC2)cc1)c1ccc(OC(F)(F)F)cc1 | 25% | 38% | 7 | 95% (active) | inactive | inactive | inactive | inactive
11 | CCCOc1ccc(OCCCON2C(N)=NC(N)=NC2(C)C)cc1 | 94% (active) | 59% (active) | 5 | 96% (active) | inactive | inactive | inactive | inactive
12 | Cc1cc2nc(-c3ccc(C(=O)NCc4cccc(C(F)(F)F)c4)cc3)[nH]c2cc1C | 34% | 4% | -9 | 98% (active) | inactive | inactive | inactive | inactive
13 | CCN(CC)CC(O)c1cc(-c2ccc(C)cc2)nc2c(C)cc(C)cc12 (stereo not drawn) | 99% (active) | 3% | 1 | 100% (active) | inactive | inactive | inactive | inactive
14 | O=C(N[C@@H](Cc1ccccc1)C(=O)NC1CCCc2ccccc21)c1ccc(O)c(-c2cccc(C(F)(F)F)c2)c1 (stereo partly drawn) | 41% | -2% | -1 | 91% (active) | inactive | inactive | inactive | inactive
15 | CC(=O)NCCNc1nccc(N2CCc3ncnc(Nc4ccc(OCc5cccc(F)c5)c(Cl)c4)c3C2)n1 | 100% (active) | 10% | 5 | 100% (active) | inactive | inactive | inactive | inactive
16 | COc1ccc2nccc([C@@H](O)CN3CCC(NCCOc4ccccc4C#N)CC3)c2c1 | 99% (active) | 10% | 2 | 101% (active) | inactive | inactive | inactive | inactive
17 | c1cc(-c2nc3ccccc3[nH]2)nc(-c2nc3ccccc3[nH]2)c1 | 24% | 7% | 0 | 87% (active) | inactive | inactive | inactive | inactive
18 | CC(C)C[C@@H](/C=N/N1CCOC1=O)NC(=O)[C@H](CC(C)C)NC(=O)c1ccc(OCCN2CCOCC2)cc1 | 87% (active) | 5% | 6 | 92% (active) | inactive | inactive | inactive | inactive
19 | O=C(Nc1ccc(C(=O)Nc2cccc(C3=NCCN3)c2)cc1)Nc1ccc(C2=NCCN2)cc1 | 98% (active) | -16% | -4 | 96% (active) | inactive | inactive | inactive | inactive
20 | COc1ccc(-n2ccnc2SCC(=O)Nc2cc(Cl)ccc2OC)c(OC)c1 | 92% (active) | -3% | -8 | 96% (active) | inactive | inactive | inactive | inactive
21 | COc1cccc(C(=O)OC2=C3CCC(=O)C3(C)CCC2=O)c1 (stereo not drawn) | 9% | 37% | 2 | 93% (active) | inactive | inactive | inactive | inactive

Row | SMILES | growth inhibition [1] | inhibition [2] | inhibition [3] [%] | growth inhibition [4] | outcome [5] | outcome [6] | outcome [7] | outcome [8]
22 | CC(C)Oc1ccccc1-c1csc(C(=O)NCC2CCN(Cc3ccc(C(C)(C)C)cc3)C2)c1 (stereo not drawn) | 45% | 59% (active) | 2 | 90% (active) | inactive | inactive | inactive | inactive
23 | Cc1cc(CNCC(CCNc2cc(=O)c3ccccc3[nH]2)NCc2cc(Br)cc(Br)c2)oc1C (stereo not drawn) | 85% (active) | 4% | 2 | 98% (active) | inactive | inactive | inactive | inactive
24 | COc1cccc(Nc2nccc(NCC(O)c3ccc(C(F)(F)F)cc3)n2)c1 (stereo not drawn) | 28% | 14% | -4 | 99% (active) | inactive | inactive | inactive | inactive
25 | N#Cc1ccccc1Sc1ccccc1C(=O)Nc1ccc2ccccc2n1 | 85% (active) | -3% | 0 | 92% (active) | inactive | inactive | inactive | inactive
26 | NC1CCN(Cc2ccc(-c3ccc(-c4nc5ccc(F)cc5[nH]4)cc3)cc2)C1 (stereo not drawn) | 99% (active) | 41% | -3 | 98% (active) | inactive | inactive | inactive | inactive
27 | O=C(Nc1cccc(C(F)(F)F)c1)c1cccc(S(=O)(=O)NC2CCN(CC3CCCCC3)C2)c1 (stereo not drawn) | 45% | 37% | -1 | 101% (active) | inactive | inactive | inactive | inactive
28 | c1ccc(CNc2cc(-c3ccccn3)nc(-c3ccccn3)n2)cc1 | 89% (active) | 88% (active) | -2 | 84% (active) | inactive | inactive | inactive | inactive
29 | Cc1cc2nc(/N=C(\N)NC(=O)NC3CCCCC3)nc(C)c2cc1C | 98% (active) | 20% | 2 | 94% (active) | inactive | inactive | inactive | inactive
30 | CN1CCN(c2ccnc3ccc(NC(=O)Nc4cccc5c(-c6ccncc6)cccc45)cc23)CC1 | 100% (active) | 7% | 1 | 100% (active) | inactive | inactive | inactive | inactive
31 | OC1CCCN(Cc2cccc(-c3ccc(-c4nc5ccc(F)cc5[nH]4)cc3)c2)C1 (stereo not drawn) | 42% | 16% | -4 | 101% (active) | inactive | inactive | inactive | inactive
32 | COc1cccc(C(=O)Nc2ccc(Nc3nc(C)cc(N4CCCCC4)n3)cc2)c1OC | 27% | 47% | 1 | 92% (active) | inactive | inactive | inactive | inactive
33 | COc1ccc(-c2cccc(NC(=O)c3ccc(C#N)cc3)c2)cc1CN1CCCN(C)CC1 | 89% (active) | 22% | -3 | 101% (active) | inactive | inactive | inactive | inactive
34 | CCN(CC)CCCC(C)Nc1c(-c2ccc(OC)cc2)cnc2ccccc12 (stereo not drawn) | 38% | 3% | -6 | 93% (active) | inactive | inactive | inactive | inactive
35 | NC1CCCN(Cc2cccc(-c3ccc(-c4nc5ccccc5[nH]4)s3)c2)C1 (stereo not drawn) | 88% (active) | 21% | -2 | 98% (active) | inactive | inactive | inactive | inactive
36 | N#Cc1ccc(CN2CCC(Oc3ccc(NC(=O)c4cccs4)cc3Cl)CC2)cc1 | 96% (active) | 26% | -1 | 95% (active) | inactive | inactive | inactive | inactive
37 | CCCCOc1cc(OC)c2ccccc2c1CCNCCCCNCCc1c(OCCCC)cc(OC)c2ccccc12 | 82% (active) | 100% (active) | -6 | 82% (active) | inactive | inactive | inactive | inactive
38 | COc1ccc(Nc2nc(NC3CCCC3)cc(-c3ccc(OC)cc3)n2)cc1 | 15% | 12% | 2 | 86% (active) | inactive | inactive | inactive | inactive
39 | Cc1ncc([N+](=O)[O-])n1CCOC(=O)NC(Nc1ccc(Br)cc1)C(Cl)(Cl)Cl (stereo not drawn) | 102% (active) | 0% | 5 | 99% (active) | inactive | inactive | inactive | inactive
40 | COC(=O)Cn1c(C2CCN(CC3CCN(C(=O)/C=C/c4ccc(Cl)c(Cl)c4)CC3)CC2)nc2ccccc21 | 2% | 19% | -1 | 86% (active) | inactive | inactive | inactive | inactive
41 | Clc1ccc2nc(-c3cccnc3)[nH]c2c1 | 97% (active) | -11% | 2 | 92% (active) | inactive | inactive | inactive | inactive
